Reference: PubChem BioAssay (EPA / NIEHS)
Where “and” joins values, the source holds several entries; their conditions need not be identical. Identical values can stand only once. Results filed as inconclusive are left out. Some structures have more than one record in an assay (separate samples or runs), and their calls can disagree. Calls of active or inactive are those of the source. Rule for the calls, unless noted: active = hit-call score of the fitted dose curve at least 0.9, where 1 is the maximum; inactive = score below 0.9.

Key:
[1] = CCTE_Shafer_MEA_dev_network_spike_peak: CCTE's Neural Network Formation Assay for Mean Number of Electrodes in Network Spike, Shafer Lab (AID 2284049);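 note: fitted for loss of signal meaning fewer electrodes in network spikes than DMSO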
Method in brief: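 Continuous 12-day exposure of rat cortical cultures, starting at plating, on MEA plates. Endpoint: electrodes participating in network-spike peaks, AUC across DIV 5–12, DMSO as negative control.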

[2] = CCTE_Shafer_MEA_dev_spike_duration_mean: CCTE's Neural Network Formation Assay for Mean Spike Duration, Shafer Lab (AID 2284051);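 note: mean network spike duration pooled as area under curve over DIV 5 to 12 recordings; potency for a decrease in mean network spike duration versus DMSO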
Method in brief: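 Primary rat cortical neurons on 16-electrode MEA wells (PEI-coated, laminin in plating drop), exposed from plating through DIV 12 with compound renewed at DIV 5 and 9. Mean network-spike duration recorded DIV 5, 7, 9, 12; trapezoidal AUC across days, DMSO baseline.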

[3] = CCTE_Shafer_MEA_dev_network_spike_duration_std: CCTE's Neural Network Formation Assay for Standard Deviation of Network Spike Duration, Shafer Lab (AID 2284052);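 note: area under curve of spike duration SD across recording days 5 to 12; hits are decreases in network spike duration SD versus DMSO vehicle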
Method in brief: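 Primary rat cortical neurons on PEI-coated 16-electrode MEA wells, exposed from plating day 0 through day 12 with compound renewed at DIV 5 and 9. Network spike duration SD recorded on days 5, 7, 9, 12, collapsed as trapezoidal AUC; loss-of-signal fit versus DMSO.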

[4] = CCTE_Shafer_MEA_dev_per_network_spike_spike_number_mean: CCTE's Neural Network Formation Assay for Mean Number of Spikes in a Network Spike, Shafer Lab (AID 2284053);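 note: fitted as decrease in spikes per network spike relative to DMSO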
Method in brief: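 Primary rat cortical neurons on 48-well, 16-electrode MEA plates were exposed from plating to DIV 12, with dosing renewed on DIV 5 and 9. Spikes per network spike (0.05 s peak window) were recorded on DIV 5, 7, 9 and 12 and collapsed as trapezoidal AUC versus DMSO.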

[5] = CCTE_Shafer_MEA_dev_per_network_spike_spike_percent: CCTE's Neural Network Formation Assay for Percent of Spikes in a Network Spike, Shafer Lab (AID 2284054)
Method in brief: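 Primary rat cortical neurons on 16-electrode MEA wells (PEI-coated, laminin at plating), exposed from day 0 with renewal at DIV 5 and 9; spikes within 0.05 s of network-spike peaks over total spikes, AUC across days 5, 7, 9, 12.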

[6] = UKN5_HCS_SBAD2_cell_viability: Viability Assessment in the University of Konstanz (UKN) Leist Lab Neurite Outgrowth Assay in human iPSC-derived immature Dorsal Root Ganglia Neurons (UKN5) (AID 2284056)
Method in brief: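 iPSC-derived immature peripheral neurons (SBAD2) seeded on Matrigel with CHIR99021, SU5402 and DAPT, dosed 1 h later for 24 h. Viability from Hoechst H-33342 and calcein-AM live staining, high-content imaging; bidirectional fit versus DMSO.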

[7] = CCTE_Shafer_MEA_dev_LDH: CCTE's Lactate Dehydrogenase Assay for Cytotoxicity in the Neural Network Formation Assay, Shafer Lab (AID 2284068; active = hit-call score of the fitted dose curve at least 0.9, where 1 is the maximum;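 note: exposure for twelve days from plating with re-dosing on DIV 5 and 9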)
Method in brief: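 Primary rat cortical neurons were plated on PEI/laminin MEA plates and exposed from day 0 for twelve days, with compound renewed at DIV 5 and 9. Cytotoxicity was determined by spectrophotometric LDH assay relative to DMSO.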

[8] = UKN5_HCS_SBAD2_neurite_outgrowth: University of Konstanz (UKN) Leist Lab Neurite Outgrowth Assay in human iPSC-derived immature Dorsal Root Ganglia Neurons (UKN5) (AID 2284070); details: actives raise or lower the signal
Method in brief: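 SBAD2 iPSC-derived immature peripheral neurons on Matrigel, 100.000 cells/cm2, medium with CHIR99021 (1.5 uM), SU5402 (5 uM), DAPT (5 uM); compound added 1 h post-seeding for 24 h. Calcein-AM neurite area by high-content imaging; Hoechst H-33342 viability; bidirectional fit vs DMSO.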

[9] = CCTE_Shafer_MEA_dev_AB: CCTE's Alamar Blue Assay for Cytotoxicity in the Neural Network Formation Assay, Shafer Lab (AID 2284083; active = hit-call score of the fitted dose curve at least 0.9, where 1 is the maximum;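 note: twelve days of exposure from plating with re-dosing on DIV 5 and 9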)
Method in brief: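 Primary rat cortical neurons on PEI-coated 48-well MEA plates, 1.5 x 10^5 cells/well in laminin drop; compound exposure from day 0 of plating for twelve days, renewed at medium changes on DIV 5 and 9. Viability read as resazurin reduction by fluorescence, relative to DMSO.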

[10] = CCTE_Shafer_MEA_dev_mutual_information_norm: CCTE's Neural Network Formation Assay for Mutual Information Normalization, Shafer Lab (AID 2284091);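 note: mutual information between electrodes summarised as area under curve across four recording days; potency is for a decrease in mutual information relative to DMSO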
Method in brief: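 Rat cortical cultures, 48-well MEA, continuous exposure DIV 0–12 with full media/compound change DIV 5 and 9. Readout: inter-electrode mutual information, AxIS adaptive spike detection; AUC across DIV 5/7/9/12 recordings; DMSO baseline, negative fitting direction.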

[11] = CCTE_Shafer_MEA_dev_correlation_coefficient_mean: CCTE's Neural Network Formation Assay for Mean Correlation Coefficient, Shafer Lab (AID 2284093);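 note: well mean pairwise spike train correlation integrated as AUC over recording days 5 to 12; potency fitted for loss of correlation relative to DMSO vehicle wells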
Method in brief: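 Spontaneous activity recorded on days 5, 7, 9 and 12 post-plating; pairwise spike correlations are averaged across active electrodes and collapsed to an area-under-curve. Rat cortical cultures are dosed from plating through 12 days, with compound renewed at media changes.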

[12] = UKN2_HCS_IMR90_neural_migration: University of Konstanz (UKN) Leist Lab Neural Crest Cell Migration Assay in human induced IMR90 Pluripotent Stem Cells (UKN2) (AID 2284204); details: actives raise or lower the signal
Method in brief: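 iPSC-derived IMR90 neural crest cells on PLO/laminin/fibronectin were seeded around silicone stoppers; after stopper removal, migration in N2-S medium with EGF and FGF ran 24 h before 24 h chemical exposure. Calcein-AM/Hoechst high-content imaging; bidirectional fit versus DMSO.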

[13] = IUF_NPC1b_proliferation_BrdU_72hr: Leibniz Research Institute for Environmental Medicine (IUF) 72-hour Neural Progenitor Cell Bromodeoxyuridine (BrdU) Proliferation Assay (NPC1b) (AID 2284207)
Method in brief: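 hNPC spheres (primary, GW 16-19 fetal cortex), single sphere/well, EGF+FGF medium; 72 h compound, no renewal; BrdU pulse last 16 h; luminescent ELISA; activity vs DMSO baseline; growth-factor withdrawal as positive control.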

[14] = IUF_NPC1a_proliferation_area_72hr: Leibniz Research Institute for Environmental Medicine (IUF) 72-hour Neural Progenitor Cell Proliferation Area Assay (NPC1a) (AID 2284208)
Method in brief: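 Spheres of 0.3 mm are plated singly in growth-factor medium and exposed from day 0. After three days at 37C and 5% CO2, sphere area is measured by phase contrast imaging, with activity referenced to DMSO.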

[15] = IUF_NPC1_viability_72hr: Viability Assessment at 72 hours in the Leibniz Research Institute for Environmental Medicine (IUF) Neural Progenitor Cell Proliferation Assay (NPC1) (AID 2284209)
Method in brief: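 Single spheres (0.25-0.35 mm) of human fetal cortex-derived neural progenitor cells were grown in proliferation medium with EGF and FGF at 37C and 5% CO2. They were exposed for 72 h without renewal, and viability was read by alamar blue resorufin fluorescence.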

[16] = CCTE_Mundy_HCI_Cortical_Synap_Neur_Matur_NeuriteSpotCountPerNeuriteLength: CCTE's Synaptogenesis and Neurite Maturation Assay in rat cortical cells for Neurite Spot Count per Neurite Length, Mundy Lab (AID 2284210)
Method in brief: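 Rat primary cortical cultures, glia arrested with AraC at DIV 5, were dosed with media change at DIV 7 and fixed at DIV 12. Synaptophysin puncta per MAP2-labelled neurite length were quantified by high-content imaging versus DMSO.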

[17] = CCTE_Mundy_HCI_Cortical_NOG_NeuriteCount: CCTE's Neurite Outgrowth Assay in rat cortical cells for Neurite Count, Mundy Lab (AID 2284212);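 note: cells fixed about two days after chemical exposure began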
Method in brief: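 Neurite number per cell from high-content imaging of betaIII-tubulin immunostaining, with Hoechst nuclear counterstain.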

Measured: AC50

[CH3][Hg][Cl]
inactive: [15]
active: [1] 356 nM | [2] 275 nM | [3] 164 nM | [4] 536 nM | [5] 309 nM | [6] 3.17 µM | [7] 182 nM | [8] 636 nM | [9] 283 nM | [10] 134 nM | [11] 306 nM | [12] 5 µM | [13] 906 nM and 968 nM | [14] 370 nM | [15] 820 nM | [16] 881 nM | [17] 493 nM
